The panel holds about 83,000 compounds, 20% with a hit somewhere; the sample as a whole holds those more often.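 Compound tested at a single concentration for 48 hours in 96-well plates; a percent growth value below 10 was scored as active.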 Values without a mark were called inactive. Active and inactive are the calls of the source.
Each molecule was assayed on MDA-MB-468 breast (assay: NCI-60 one-dose screen, 48 h (100 = growth as untreated, 0 = no growth, -100 = all killed)). Conditions: 10 µM unless noted.
Work on `CC(C)C1=NOC(=O)C1=Cc1cn(-c2ccco2)nc1-c1ccccc1` yielded a growth of 54%.
In the case of `N#Cc1c(-c2ccc(Cl)cc2)nc(N/N=C/c2cccc(Br)c2)nc1N1CCOCC1`, the growth is reported as 76.7%.
Molecule `O=S(=O)(/N=c1/n(-c2ccccc2)nc2n1CCN2C1=NCCN1)c1ccc(-c2ccccc2)cc1` has a growth of 94.3%.
`C=C1C(=O)O[C@H]2[C@H]1CC/C(CNC(=O)c1c[nH]c3ccc(F)cc13)=C\CC[C@@]1(C)O[C@@H]21` was tested, and the growth was -55.8% (active).
For `NCCCNc1nc2ccccc2c2c(=O)c3cccc(Cl)c3sc12`, the growth was -80.2% (active).
`COc1cc(C(=O)/C=C/c2c(C)n([O-])c3ccc(Cl)cc3[n+]2=O)cc(OC)c1OC` was tested, and the growth was 27.6%.
With `O=C(CC(O)c1ccncc1)c1ccccc1` (stereo unspecified) the growth was -50.3% (active).
`OCCCCc1nccc2c1[nH]c1ccccc12` gave a growth of 92.9%.
Molecule `Nc1ccn(C2OC(F)(CO)C(O)C2F)c(=O)n1` (stereo unspecified) has a growth of 76.2%.
In the case of `Clc1ccc(Nc2nnc(COc3ccccc3)c3ccccc23)cc1`, the growth is reported as -16.9% (active).
For `CN1CCN(Cc2ccc(NC(=O)c3cncc(C#Cc4c(N)ncc5c(F)cccc45)c3)cc2C(F)(F)F)CC1`, the growth was -82% (active).
`NC(=S)N/N=C(/C=C/c1cn(-c2ccccc2)nc1-c1ccc(Cl)cc1)c1cc2ccccc2oc1=O` showed a growth of 52.2%.
Molecule `CC1(C)NCCC[C@]2(C)[C@H]3CC[C@@H]4[C@H]5[C@H](C(=O)/C=C/c6ccco6)CC[C@]5(CO)CC[C@@]4(C)[C@]3(C)CC[C@@H]12` has a growth of 87.9%.
With `O=c1cc(-c2ccccc2)nc2cc(-c3ccco3)[nH]n12` the growth was -1.48% (active).
With `C[C@H]1[C@H](C)CC[C@]2(C(=O)O)CC[C@]3(C)C(=CC[C@@H]4[C@@]5(C)C[C@@H](Cc6cn([C@@H]7O[C@H](CO)[C@@H](O)[C@H](O)[C@H]7O)nn6)[C@H](O)C(C)(C)[C@@H]5CC[C@]43C)[C@H]12` the growth was 94.1%.
For `C=CCn1cc(-c2nc3ccccc3s2)c2cc(-c3ccc4c5c(cccc35)C(=O)N(CCN3CCNCC3)C4=O)ccc21`, the growth was 88.4%.
In the case of `COc1cc2c(c(OC)c1OC)C(=O)CC(c1cccc(NC(=O)c3ccc(Br)cc3)c1)O2` (stereo unspecified), the growth is reported as 12.1%.
`COc1ccc(-c2cc(-c3ccccc3)nc(NCCNc3ccnc4cc(Cl)ccc34)n2)cc1` was tested, and the growth was -73.7% (active).
With `COc1ccc2nc3cc(Cl)ccc3c(Nc3ccc(O)c(CN4CCCC4)c3)c2c1` the growth was -35.9% (active).
Work on `OCCOCCN(Cc1ccccn1)Cc1cc(I)cc(I)c1O` yielded a growth of 88%.
`Cc1ccc2nc(Cl)c(-c3nc4ccccc4o3)cc2c1` showed a growth of 100%.
With `COc1ccc(/C=C/C(=O)c2ccc(O)c(CN3CCN(c4cc5c(cc4F)c(=O)c(C(=O)O)cn5C4CC4)CC3)c2)cc1` the growth was 3.04% (active).
`CCCCNCC(=O)Nc1ccc(C(=O)OCC)cc1` gave a growth of 103%.
`CC[Si](CC)(CC)OC1[C@@H](O[Si](CC)(CC)CC)[C@@H](CNC(=O)NC)O[C@H]1n1cnc2c(NC(=O)Nc3ccccc3)ncnc21` (stereo partly specified) was tested, and the growth was 97.5%.
For `O=C(/C=C(/C=C/c1cccc2[nH]ccc12)OB(F)F)/C=C/c1cccc2[nH]ccc12`, the growth was -57% (active).
For `CC(C)N=C(N/C(N)=N/c1nc2ccccc2s1)NC(C)C`, the growth was 66.4%.

— PubChem BioAssay (NCI)
